Among the data in PubChem BioAssay are growth inhibition, inhibition and outcome values, retold here.

The nature of experiment [1]: antimalarial activity against Dd2 strain (AID 2302;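 active means growth inhibition above 50% at the single 2 µM test dose, taken to imply half-maximal potency below 2 µM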;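 further: 0% = DMSO untreated growth and 100% = chloroquine plus artemisinin killed control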). The conditions noted are these: P. falciparum Dd2 in RBCs, LDH growth readout, 72 h; at 2 µM; stronger effect = higher value.
Experiment [2] is described as follows: human hepatoma cell viability loss – ATP luminescence, cytotoxicity control for P. falciparum antimalarial project, primary screen (AID 2303;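 active means inhibition above 50%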;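 further: 0% = DMSO wells and 100% = digitonin-killed cells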). As to conditions: HepG2 viability, 24-48 h, at 10 µM, stronger effect = higher value.
The target of experiment [3] is L-lactate dehydrogenase (Plasmodium falciparum (isolate CDC / Honduras)) (UniProt Q27743). The experiment can be described thus: PfLDH activity inhibition – cell lysate, 3D7 strain, counter-screen for P. falciparum growth inhibition project (AID 2304).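 Further: 0% = vehicle and 100% = reference inhibitor.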 The conditions noted are these: P. falciparum 3D7 crude extract, LDH APAD/NBT absorbance; at 2 µM; stronger effect = higher value. (The purpose of a counterscreen is to sort out artefacts and off-target activity.)
Sequence of L-lactate dehydrogenase (Plasmodium falciparum (isolate CDC / Honduras)) (Q27743 whole entry, looked up): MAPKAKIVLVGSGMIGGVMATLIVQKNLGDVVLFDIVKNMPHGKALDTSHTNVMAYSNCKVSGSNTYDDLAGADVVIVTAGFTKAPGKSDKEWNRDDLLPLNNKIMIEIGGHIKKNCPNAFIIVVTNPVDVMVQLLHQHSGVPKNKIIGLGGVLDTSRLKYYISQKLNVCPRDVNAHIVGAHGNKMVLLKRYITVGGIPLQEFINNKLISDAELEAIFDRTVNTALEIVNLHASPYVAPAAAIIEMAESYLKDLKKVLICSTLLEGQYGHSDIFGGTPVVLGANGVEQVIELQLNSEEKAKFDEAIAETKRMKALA

A short description of experiment [4]: inhibition of 3D7 malaria parasite growth – strain 3D7 (AID 2306).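 Further: 0% = DMSO wells and 100% = chloroquine plus artemisinin control wells.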 As to conditions: P. falciparum 3D7 erythrocytic growth, LDH absorbance, 72 h; at 2 µM; stronger effect = higher value.
Experiment [5] deals with Calcium-dependent protein kinase 1 (Plasmodium falciparum (isolate 3D7)) (UniProt P62344). The experiment can be described thus: PfCDPK1 kinase inhibitors, biochemical, TCAMS library (AID 1159585; cut-off not given, nearly all actives have IC50 up to about 0.98 µM;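 further: inhibitors leave more ATP so luminescence rises with inhibition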). As to conditions: recombinant PfCDPK1, Kinase-Glo ATP depletion luminescence. For orientation: Kinase-Glo measures the ATP left after a reaction by luminescence.
Sequence of Calcium-dependent protein kinase 1 (Plasmodium falciparum (isolate 3D7)) (P62344 whole entry, looked up): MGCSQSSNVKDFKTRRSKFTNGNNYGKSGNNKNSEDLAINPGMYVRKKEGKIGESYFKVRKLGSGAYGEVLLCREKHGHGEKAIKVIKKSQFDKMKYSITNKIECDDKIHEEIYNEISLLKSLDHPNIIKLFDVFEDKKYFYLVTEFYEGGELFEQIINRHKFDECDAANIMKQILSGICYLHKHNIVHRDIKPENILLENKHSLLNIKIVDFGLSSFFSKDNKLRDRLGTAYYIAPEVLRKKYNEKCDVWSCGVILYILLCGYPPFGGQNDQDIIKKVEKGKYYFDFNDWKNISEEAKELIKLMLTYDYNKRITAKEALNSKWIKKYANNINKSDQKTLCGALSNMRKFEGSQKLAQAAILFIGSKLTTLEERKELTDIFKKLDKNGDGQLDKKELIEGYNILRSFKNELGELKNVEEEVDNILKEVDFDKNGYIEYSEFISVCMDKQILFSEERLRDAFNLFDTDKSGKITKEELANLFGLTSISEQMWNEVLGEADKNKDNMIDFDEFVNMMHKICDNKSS
In experiment [6] the target is Plasmodium falciparum protein kinase 6 (PK6, PF3D7_1337100) (UniProt Q8IDW1). The experiment can be described thus: PfPK6 kinase inhibitors, biochemical, TCAMS library (AID 1159586). As to conditions: recombinant PfPK6, Kinase-Glo ATP depletion luminescence.
Sequence of Plasmodium falciparum protein kinase 6 (PK6, PF3D7_1337100) (Q8IDW1 1-305): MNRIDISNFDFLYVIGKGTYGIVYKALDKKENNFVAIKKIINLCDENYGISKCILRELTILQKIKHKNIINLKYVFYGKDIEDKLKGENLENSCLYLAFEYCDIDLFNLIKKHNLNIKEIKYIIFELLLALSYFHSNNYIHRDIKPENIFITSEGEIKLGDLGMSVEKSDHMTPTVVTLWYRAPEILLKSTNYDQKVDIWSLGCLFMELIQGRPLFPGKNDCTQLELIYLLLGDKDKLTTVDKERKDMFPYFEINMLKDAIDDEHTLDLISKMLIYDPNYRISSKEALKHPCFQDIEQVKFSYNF
Experiment [7] deals with Protein kinase 7 (PK7), Plasmodium falciparum 3D7 (PF3D7_0213400) (UniProt Q7YTF7). The experiment can be described thus: inhibition of Plasmodium PK7 catalytic activity – biochemical, TCAMS antimalarial set, Kinase-Glo luminescence (AID 1159587). The conditions noted are these: recombinant PfPK7, Kinase-Glo ATP depletion luminescence.
Sequence of Protein kinase 7 (PK7), Plasmodium falciparum 3D7 (PF3D7_0213400) (Q7YTF7 1-343): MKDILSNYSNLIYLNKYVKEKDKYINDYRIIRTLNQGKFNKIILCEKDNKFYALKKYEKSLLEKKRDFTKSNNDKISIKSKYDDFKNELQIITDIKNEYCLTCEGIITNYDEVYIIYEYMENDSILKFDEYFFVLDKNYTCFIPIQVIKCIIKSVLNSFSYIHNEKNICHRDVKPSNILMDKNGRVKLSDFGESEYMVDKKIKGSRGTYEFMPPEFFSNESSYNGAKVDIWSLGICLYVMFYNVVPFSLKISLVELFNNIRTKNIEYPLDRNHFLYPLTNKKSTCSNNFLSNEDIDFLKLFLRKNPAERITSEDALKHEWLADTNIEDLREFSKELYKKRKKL
The target in experiment [8] is Calcium-dependent protein kinase 4 (Plasmodium falciparum (isolate 3D7)) (UniProt Q8IBS5). As to the kind of experiment: PfCDPK4 kinase inhibitors, biochemical, TCAMS library (AID 1159588; cut-off not given, nearly all actives have IC50 up to about 0.91 µM). As to conditions: recombinant PfCDPK4, Kinase-Glo ATP depletion luminescence.
Sequence of Calcium-dependent protein kinase 4 (Plasmodium falciparum (isolate 3D7)) (Q8IBS5 whole entry, looked up): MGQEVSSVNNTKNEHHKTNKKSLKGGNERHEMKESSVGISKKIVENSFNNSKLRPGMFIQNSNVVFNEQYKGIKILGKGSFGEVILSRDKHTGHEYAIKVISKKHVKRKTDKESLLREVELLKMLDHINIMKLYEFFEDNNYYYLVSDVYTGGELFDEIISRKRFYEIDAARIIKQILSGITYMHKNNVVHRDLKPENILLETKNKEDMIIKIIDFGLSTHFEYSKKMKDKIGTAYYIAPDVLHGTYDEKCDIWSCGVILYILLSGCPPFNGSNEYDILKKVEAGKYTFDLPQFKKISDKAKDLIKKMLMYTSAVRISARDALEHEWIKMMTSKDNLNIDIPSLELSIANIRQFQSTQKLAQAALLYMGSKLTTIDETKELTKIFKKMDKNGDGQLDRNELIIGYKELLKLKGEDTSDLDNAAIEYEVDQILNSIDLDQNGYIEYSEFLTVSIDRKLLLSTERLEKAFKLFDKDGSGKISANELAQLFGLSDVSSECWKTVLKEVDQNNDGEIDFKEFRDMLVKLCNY

In general, inhibition refers to the relative decrease from the control value, in per cent.

Values without a mark were called inactive. For some of these results: Results with a measured potency or affinity are listed apart. Activity calls are given as the source filed them. Unless noted, how the calls were made is not given here.

Take `COc1cc(C)nc2ccc(NC(=O)c3cc(C(F)(F)F)cc(C(F)(F)F)c3)cc12`: the growth inhibition in experiment [1] is 99% (active); in experiment [4], 101% (active). Besides, the inhibition in experiment [2] was 16%; in experiment [3] it was 0%. Further, the outcome in experiment [5], in experiment [6], in experiment [7] and in experiment [8] was inactive.
On to `O=C(Nc1ccc2oc(-c3ccc(Br)cc3)nc2c1)c1ccc([N+](=O)[O-])o1`, for which the growth inhibition in experiment [1] is 21%; in experiment [4], 92% (active). Moreover, the figures for the inhibition in experiment [2] and in experiment [3] were 9% and 2%, respectively. For the same compound, the outcome in experiment [5], in experiment [6], in experiment [7] and in experiment [8] was inactive.
With `CC1(C)C(=O)Nc2ccccc2N1C(=O)CN1CCN(c2ccccc2O)CC1`, the growth inhibition was 72% (active) in experiment [1] and 92% (active) in experiment [4]. The figures for the inhibition in experiment [2] and in experiment [3] were 7% and 0%, respectively. The outcome in experiment [5], in experiment [6], in experiment [7] and in experiment [8] was inactive.
As to `COc1cccc(CC(=O)NC2CCN(c3ccnc4cc(Cl)ccc34)C2)c1` (stereo not given), the growth inhibition in experiment [1] is 85% (active); in experiment [4] it was 101% (active). Further, the inhibition in experiment [2] is 9%; in experiment [3], -2%. For the same compound, the result in experiment [5], in experiment [6], in experiment [7] and in experiment [8] was inactive.
Consider `COc1cc2nccc(Nc3ccc4c(cnn4Cc4cccc(F)c4)c3)c2cc1OC`, for which the growth inhibition in experiment [1] is 99% (active); in experiment [4], 101% (active). Besides, the inhibition was 29% in experiment [2] and -6% in experiment [3]. Further, the result in experiment [5], in experiment [6], in experiment [7] and in experiment [8] was inactive.
As to `CCN(CC)CCN(Cc1ccc(-c2ccc(C(F)(F)F)cc2)cc1)C(=O)Cn1nc(-c2ccc(C(F)(F)F)cc2)ccc1=O`, the growth inhibition is 83% (active) in experiment [1] and 100% (active) in experiment [4]. Moreover, the inhibition in experiment [2] was 44%; in experiment [3] it was -2%. For the same compound, the result in experiment [5], in experiment [6], in experiment [7] and in experiment [8] was inactive.
On to `CC(=O)CC(=O)N1CCN(c2ccccc2)CC1`, for which the growth inhibition was -6% in experiment [1] and 85% (active) in experiment [4]. Further, the inhibition in experiment [2] was 54% (active); in experiment [3], -1%. Besides, the result in experiment [5], in experiment [6], in experiment [7] and in experiment [8] was inactive.
In the case of `FC(F)(F)c1ccc2nc(-c3ccc(-c4ccc(CN5CCN(c6ccncc6)CC5)cc4)s3)[nH]c2c1`, the growth inhibition in experiment [1] is 50% (active); in experiment [4], 100% (active). Also, the inhibition in experiment [2] is 97% (active); in experiment [3], 2%. Further, the result in experiment [5], in experiment [6], in experiment [7] and in experiment [8] was inactive.
As to `CN1CCCc2ccc(NC(=O)C=Cc3ccc(-c4ccc(F)cc4F)o3)cc2C1`, the growth inhibition is 20% in experiment [1] and 98% (active) in experiment [4]. In addition, the figures for the inhibition in experiment [2] and in experiment [3] were 8% and -5%, respectively. In addition, the result in experiment [5], in experiment [6], in experiment [7] and in experiment [8] was inactive.
Take `O=C(Nc1cccc(F)c1)N1CCC(CN2CCOC(c3ccccc3)(c3ccccc3)C2)CC1`: the figures for the growth inhibition in experiment [1] and in experiment [4] were 97% (active) and 96% (active), respectively. Further, the inhibition is 12% in experiment [2] and 7% in experiment [3]. The result in experiment [5], in experiment [6], in experiment [7] and in experiment [8] was inactive.
As to `CCCn1c(Sc2ccc(C#N)c([N+](=O)[O-])c2)nnc1-c1ccc(Cl)cc1`, the growth inhibition was 95% (active) in experiment [1] and 96% (active) in experiment [4]. Moreover, the figures for the inhibition in experiment [2] and in experiment [3] were 12% and -3%, respectively. Also, the outcome in experiment [5], in experiment [6], in experiment [7] and in experiment [8] was inactive.
Consider `O=C(/C=C/c1ccc(Cl)c(Cl)c1)NCCCCCN1CCC(NC(=O)Nc2ccc(Oc3ccccc3)cc2)C1` (stereo not given), for which the results for the growth inhibition in experiment [1] and in experiment [4] were 6% and 99% (active), respectively. The inhibition in experiment [2] is 35%; in experiment [3] it was 4%. The result in experiment [5], in experiment [6], in experiment [7] and in experiment [8] was inactive.
With `O=C(Nc1ccc(F)cc1)NC1CCN(c2ccnc3cc(Cl)ccc23)C1` (stereo not given), the growth inhibition in experiment [1] is 67% (active); in experiment [4] it was 101% (active). The figures for the inhibition in experiment [2] and in experiment [3] were 17% and 2%, respectively. The result in experiment [5], in experiment [6], in experiment [7] and in experiment [8] was inactive.
With `Nc1ncc(-c2ccsc2)cc1-c1nc2ccccc2[nH]1`, the values for the growth inhibition in experiment [1] and in experiment [4] were 8% and 99% (active), respectively. Further, the inhibition in experiment [2] is 33%; in experiment [3] it was -2%. Moreover, the result in experiment [5], in experiment [6], in experiment [7] and in experiment [8] was inactive.
As for `COc1ccc2c(=O)c(I)c(C)[nH]c2c1`, the growth inhibition in experiment [1] and in experiment [4] was 96% (active) each time. Besides, the inhibition was 27% in experiment [2] and 4% in experiment [3]. Further, the outcome in experiment [5], in experiment [6], in experiment [7] and in experiment [8] was inactive.
With `COCCNCc1cccc(-c2ccc3nccc(Nc4cc(O)ccc4C)c3c2)c1`, the results for the growth inhibition in experiment [1] and in experiment [4] were 92% (active) and 101% (active), respectively. For the same compound, the inhibition was -1% in experiment [2] and 4% in experiment [3]. For the same compound, the result in experiment [5], in experiment [6], in experiment [7] and in experiment [8] was inactive.
As for `COc1ccc(CC2(c3ccc(F)cc3)N=C(N)N(CCCc3ccc4c(c3)OCO4)C2=O)cc1` (stereo not given), the values for the growth inhibition in experiment [1] and in experiment [4] were 97% (active) and 98% (active), respectively. The inhibition in experiment [2] is 60% (active); in experiment [3], 3%. The outcome in experiment [5], in experiment [6], in experiment [7] and in experiment [8] was inactive.
Regarding `CCCCN(CCCC)CCNC(=O)c1cccc(NC(=O)N2CCc3cc(SC)c(C(F)(F)F)cc32)c1`, the growth inhibition was 32% in experiment [1] and 96% (active) in experiment [4]. Moreover, the inhibition in experiment [2] was 15%; in experiment [3], -1%. In addition, the outcome in experiment [5], in experiment [6], in experiment [7] and in experiment [8] was inactive.
Regarding `Cc1cc(-c2cc3nc4c(c(=O)n3[nH]2)CCCC4)c(C)o1`, the growth inhibition is 82% (active) in experiment [1] and 94% (active) in experiment [4]. The inhibition is 4% in experiment [2] and -4% in experiment [3]. Moreover, the result in experiment [5], in experiment [6], in experiment [7] and in experiment [8] was inactive.
`COc1c(CCNCCCCNCCc2cc(Cl)c3ccccc3c2OC)cc(Cl)c2ccccc12`: the growth inhibition in experiment [1] was 100% (active); in experiment [4] it was 99% (active). The inhibition is 99% (active) in experiment [2] and -7% in experiment [3]. For the same compound, the outcome in experiment [5], in experiment [6], in experiment [7] and in experiment [8] was inactive.
